Results taken from PubChem BioAssay (NCATS).
“And” between values parts separate entries of the source, which are not always exact repeats. Equal values may be shown once. Inconclusive results are not listed. The source made the active and inactive calls. Unless noted, calls come from the whole dose curve; as a rule, active = well fitted curve in the direction sought with a large enough effect; inconclusive = small, poorly fitted or top-dose-only effect, or another doubt; inactive = no such curve, though single readings can be large; an effect the other way counts as inactive or inconclusive.

What was measured:
[1] = qHTS for Activators of Parkin Expression: LOPAC Validation Assay (NLuc Reporter) (AID 720572; note: potency is the fitted concentration of half-maximal effect)
Method in brief: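 Parkin promoter-driven FLuc/NLuc neuronal reporter cells; 24 h plating, 7-pt dose response, 24 h at 37 C/5% CO2; FLuc then NanoLuc reagent, 10 min each, luminescence; DMSO/positive control normalized.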

[2] = qHTS for Activators of Parkin Expression: LOPAC Validation Assay (FLuc Reporter) (AID 720573;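 note: 0% = DMSO and 100% = positive control compounds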)
Method in brief: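 A neuronal cell line harbouring FLuc and NLuc reporters behind the Parkin promoter was exposed to compounds for 24 h. Firefly luciferase signal, measured after 10 min with detection reagent, was scaled to DMSO and positive-control wells.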

[3] = target: T1, Hexokinase-4 (Homo sapiens) + Glucokinase regulatory protein (Homo sapiens) (UniProt P35557+Q14397); assay: qHTS assay for inhibitors of recombinant human GCK-GKRP interaction: Diaphorase-coupled assay (AID 743205)
Method in brief: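 Inhibitors of the GCK–GKRP complex relieve GKRP suppression of GCK, detected through a G6PDH–diaphorase cascade reducing resazurin. Human GST-GCK and FLAG-GKRP are used at 10 nM with 5 mM glucose and 0.4 mM ATP.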

[4] = target: T1, Hexokinase-4 (Homo sapiens) + Glucokinase regulatory protein (Homo sapiens); assay: qHTS assay for inhibitors of recombinant human GCK-GKRP interaction: ADP-Glo assay (AID 743206);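 note: plate controls were DMSO plus enzyme for no effect and no enzyme for full effect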
Method in brief: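 GST-GCK and FLAG-GKRP (15 nM each in the dispensed mix, with 2 uM S6P) react with 0.4 mM ATP and 5 mM glucose (final) in Hepes pH 7.6 for 60 min at room temperature. ADP is measured by ADP-Glo luminescence.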

[5] = target: T1, Hexokinase-4 (Homo sapiens) + Glucokinase regulatory protein (Homo sapiens); assay: qHTS assay for inhibitors of recombinant human GCK-GKRP interaction: HTRF assay (AID 743207);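 note: 0% = DMSO with GCK present and -100% = DMSO wells lacking GCK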
Method in brief: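 Steps: dispense GCK–GKRP complex (5 nM each, GST- and FLAG-tagged) with 2 uM S6P; pin in compounds; add XL665/Eu-cryptate-labelled antibodies; incubate 60 min at room temperature; read time-resolved FRET at 665 and 615 nm.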

[6] = qHTS Assay for Identifying Gametocytocidal Compounds (AID 743244); note: potency is the fitted concentration of half-maximal effect;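 for max response: % is set by controls: 0 for no effect and ±100 for the full control effect; actives lower the fluorescent signal which means gametocytes are killed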; conditions: P. falciparum 3D7 stage III-V gametocytes, alamarBlue, 72 h; max response: stronger effect = lower value
Method in brief: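 Late gametocytes (III–V), P. falciparum 3D7; 72 h drug, then 24 h alamarBlue; resazurin reduction read by fluorescence.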

[7] = qHTS profiling of the MIPE4 collection as inhibitors of Plasmodium falciparum (3D7) proliferation (AID 743344; call rule not given here;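 note: scaled between DMSO vehicle wells and 0.29 µM artemisinin as full inhibition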); conditions: P. falciparum 3D7 in erythrocytes, SYBR Green DNA fluorescence, 72 h; at 28.5 µM (top of the series) unless noted
Method in brief: (§1)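 Erythrocytes infected with P. falciparum (0.3% parasitemia, 2.5% hematocrit) incubated with compounds 72 h at 37 C, 5% CO2. Lysis with saponin/Triton buffer containing SYBR Green I, overnight at room temperature in the dark; DNA fluorescence (485/535 nm) normalised to 0.29 uM artemisinin and DMSO.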

[8] = qHTS profiling of the MIPE4 collection as inhibitors of Plasmodium falciparum (DD2) proliferation (Rep 2) (AID 743346; call rule not given here); conditions: P. falciparum Dd2 in erythrocytes, SYBR Green DNA, 72 h; at 28.5 µM (top of the series) unless noted
Method in brief: as §1

[9] = qHTS profiling of the MIPE4 collection as inhibitors of Plasmodium falciparum (HB3) proliferation (AID 743347; call rule not given here;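 note: plate controls were DMSO vehicle wells for no effect and artemisinin wells for full effect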); conditions: P. falciparum HB3 in erythrocytes, SYBR Green DNA, 72 h; at 28.5 µM (top of the series) unless noted
Method in brief: as §1

[10] = qHTS assay for small molecule agonists of the antioxidant response element (ARE) signaling pathway measured by Nrf2-dependant transcriptional activity (AID 720636; active = well fitted curve in the direction sought with a large enough effect in the repeat runs; an effect the other way counts as inactive or inconclusive; note: % of control where 0% means no effect)
Method in brief: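 ARE-luc HepG2 cells carrying an Nrf2-responsive luciferase reporter, in medium with 1% dialyzed FBS, exposed to compound for 16 hr at 37 C, 5% CO2. Luminescence read 30 min after ONE-Glo addition.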

[11] = qHTS assay for small molecule agonists of the antioxidant response element (ARE) signaling pathway measured by Nrf2-dependant transcriptional activity - cell viability counter screen (AID 720653; active = well fitted curve in the direction sought with a large enough effect in the repeat runs; an effect the other way counts as inactive or inconclusive; note: % is set by controls: 0 for no effect and ±100 for the full control effect); conditions: ARE-bla HepG2 viability, CellTiter-Glo ATP luminescence, 16 h; stronger effect = lower value
Method in brief: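 Cytotoxicity counter screen: intracellular ATP quantified by CellTiter-Glo luminescence in the same ARE-bla HepG2 plates, after 16 h compound exposure and a 2 h beta-lactamase substrate step.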

[12] = qHTS assay for cell viability of HEK293 cells (AID 743288); conditions: ATP luminescence (CellTiter-Glo), 18 h; max response: stronger effect = lower value; note: nearly all actives have a fitted effect of over 50% in size; note: potency is the fitted concentration of half-maximal effect; for max response: % is set by controls: 0 for no effect and ±100 for the full control effect
Method in brief: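 The Tox21 protocol used parental HEK293 cells treated for 18 h at 37 C with compounds delivered by pintool; ATP-coupled luminescence after 30 min at room temperature gave viability.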

[13] = qHTS profiling for inhibitors of Plasmodium falciparum (3D7) proliferation (AID 743322; call rule not given here;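 note: infected erythrocytes exposed to compound for 72 h before lysis; 100% = DMSO vehicle wells and 0% = 0.29 µM artemisinin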); conditions: P. falciparum 3D7 proliferation; at 28.7 µM (top of the series) unless noted
Method in brief: as §1

[14] = qHTS profiling for inhibitors of Plasmodium falciparum (DD2) proliferation (AID 743323; call rule not given here); conditions: lower = more inhibition; at 28.7 µM (top of the series) unless noted
Method in brief: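 P. falciparum Dd2-infected erythrocytes (0.3% parasitemia, 2.5% hematocrit) exposed 72 h at 37 C, 5% CO2. Lysis with SYBR Green, overnight at room temperature, fluorescence 485/535 nm; normalized to 0.29 uM artemisinin and DMSO.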

[15] = qHTS profiling for inhibitors of Plasmodium falciparum (HB3) proliferation (AID 743324); conditions: Plasmodium falciparum HB3 blood-stage proliferation; at 28.7 µM (top of the series) unless noted;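 note: 100% = DMSO vehicle wells and 0% = artemisinin-treated control wells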
Method in brief: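 P. falciparum HB3 grown in erythrocytes (0.3% parasitemia, 2.5% hematocrit final) with compound for 72 h at 37 C, 5% CO2. Parasite DNA detected by SYBR Green after saponin/triton lysis overnight; normalized to 0.29 uM artemisinin and DMSO.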

[16] = qHTS profiling of the MIPE4 collection as inhibitors of Plasmodium falciparum (DD2) proliferation (AID 743345; call rule not given here); conditions: P. falciparum Dd2 in erythrocytes, SYBR Green DNA, 72 h; at 28.5 µM (top of the series) unless noted
Method in brief: as §1

[17] = qHTS assay for cell viability of the p53RE-bla HCT-116 cell line (AID 743292); note: nearly all actives have a fitted effect of over 55% in size; note: potency is the fitted concentration of half-maximal effect
Method in brief: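 CellSensor p53RE-bla HCT-116 cells (4,000/well) pre-incubated 5 h at 37 C, then exposed to compounds in DMSO for 16 h at 37 C. Viability read as ATP content by CellTiter-Glo luminescence after 30 min at room temperature.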

T1 sequence (P35557 whole entry, looked up): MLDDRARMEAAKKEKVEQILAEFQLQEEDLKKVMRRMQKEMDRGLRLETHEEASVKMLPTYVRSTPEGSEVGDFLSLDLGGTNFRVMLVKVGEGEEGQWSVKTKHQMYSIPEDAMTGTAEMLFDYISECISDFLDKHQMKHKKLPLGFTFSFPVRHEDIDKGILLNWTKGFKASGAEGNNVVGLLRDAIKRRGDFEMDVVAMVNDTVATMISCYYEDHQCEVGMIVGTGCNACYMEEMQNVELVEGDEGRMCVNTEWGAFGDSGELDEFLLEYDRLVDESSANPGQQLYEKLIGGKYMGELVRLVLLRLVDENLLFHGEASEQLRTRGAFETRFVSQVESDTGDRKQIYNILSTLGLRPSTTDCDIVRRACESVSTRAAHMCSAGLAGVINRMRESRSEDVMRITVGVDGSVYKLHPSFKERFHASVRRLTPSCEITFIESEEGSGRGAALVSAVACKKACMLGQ
T1 sequence (Q14397 whole entry, looked up): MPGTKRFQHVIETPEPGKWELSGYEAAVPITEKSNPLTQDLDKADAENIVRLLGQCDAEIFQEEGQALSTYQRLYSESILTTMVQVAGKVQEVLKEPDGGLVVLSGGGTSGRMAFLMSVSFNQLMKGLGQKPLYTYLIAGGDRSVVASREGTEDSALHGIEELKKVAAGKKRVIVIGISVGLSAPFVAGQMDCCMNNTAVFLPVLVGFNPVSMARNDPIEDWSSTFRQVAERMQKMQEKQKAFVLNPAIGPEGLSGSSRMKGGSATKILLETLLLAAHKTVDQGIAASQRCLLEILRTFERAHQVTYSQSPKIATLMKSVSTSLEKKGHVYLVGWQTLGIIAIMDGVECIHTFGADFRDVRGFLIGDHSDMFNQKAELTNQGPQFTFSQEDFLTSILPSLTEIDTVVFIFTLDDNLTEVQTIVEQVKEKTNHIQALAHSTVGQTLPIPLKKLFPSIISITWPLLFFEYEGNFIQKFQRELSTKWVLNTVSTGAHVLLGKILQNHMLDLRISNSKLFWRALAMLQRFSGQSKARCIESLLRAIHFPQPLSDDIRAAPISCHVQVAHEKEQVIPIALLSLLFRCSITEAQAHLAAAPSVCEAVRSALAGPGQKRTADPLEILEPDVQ

Row | SMILES | Potency [1] | outcome [2] | outcome [3] | outcome [4] | outcome [5] | max response [6] | parasite growth, % of DMSO control [7] | parasite growth, % of control (lower = inhibition) [8] | growth, % of control [9] | outcome [10] | max response [11] | max response [12] | remaining parasite growth % (stronger effect = lower value) [13] | activity, percent of control [14] | remaining proliferation (% of control), lower = more inhibition [15] | parasite growth remaining, % of DMSO control (lower = more inhibition) [16] | Potency [12] | Potency [17] | Potency [6]
1 | N=c1nc(N2CCCCC2)cc(N)n1O | inactive | inactive | inactive | inactive | inactive | 1.66% (inactive) and 5.64% (inactive) | 6.29% | 7.66% | 3.91% | – | – | – | – | – | – | – | – | – | –
2 | Cc1c(C)c2c(c(C)c1O)CCC(C)(COc1ccc(CC3SC(=O)NC3=O)cc1)O2 (stereo not given) | – | – | – | – | – | 13.5% (inactive) and 17.4% (inactive) | 35.4% | 43.6% | 62.4% | inactive | 5.17% (inactive) | -10.3% (inactive) | 93.1% | 80% | 46.8% | 83.4% | – | – | –
3 | CC(C)(C)NCC(O)c1ccc(O)c(CO)c1 (stereo not given) | inactive | inactive | – | – | – | 0.0655% (inactive) and 23.1% (inactive) | – | – | – | – | – | – | – | – | – | – | – | – | –
4 | OC(CCN1CCCCC1)(c1ccccc1)C1CC2C=CC1C2 (stereo not given) | inactive | inactive | inactive | inactive | inactive | -9.9% (inactive) | – | 44.2% | 35.8% | – | – | – | – | – | – | 75.2% | – | – | –
5 | Clc1cccc(Cl)c1NC1=NCCN1 | inactive | inactive | inactive | inactive | inactive | 7.62% (inactive) and 5.35% (inactive) | 86.2% | 56.5% | 70.5% | – | – | – | – | – | – | 77.5% | – | – | –
6 | CC(C[N+](C)(C)C)OC(N)=O (stereo not given) | inactive | inactive | inactive | inactive | inactive | 11.1% (inactive) | 102% | 96.7% | 69.1% | – | – | – | – | – | – | 101% | – | – | –
7 | O=C(O)COCCN1CCN(C(c2ccccc2)c2ccc(Cl)cc2)CC1 (stereo not given) | inactive | inactive | inactive | inactive | inactive | -12% (inactive) and 28.9% (inactive) | 82.3% | 72.8% | 91% | – | – | – | – | – | – | 104% | – | – | –
8 | Cc1cc2c(C(C)C)c(O)c(O)c(C=O)c2c(O)c1-c1c(C)cc2c(C(C)C)c(O)c(O)c(C=O)c2c1O | inactive | – | inactive | – | – | – | 8.6% | 19.3% | 14.8% | – | – | – | 5.05% and 5.11% | 13.9% and 10.5% | -0.222% and 1.83% | 15% | 35.5 µM (active) | 12.6 µM (active) | –
9 | Oc1ccc(C2CNCCc3c2cc(O)c(O)c3Cl)cc1 (stereo not given) | – | – | inactive | inactive | inactive | 2.69% (inactive) and -7.1% (inactive) | 6.63% | 14.2% | 7.76% | – | – | – | – | – | – | 65.8% | – | – | –
10 | Cc1cccc(-c2[nH]c(C(C)(C)C)nc2-c2ccc3nccnc3c2)n1 | inactive | inactive | inactive | inactive | inactive | – | 23.7% | 34.2% | 6.8% | – | – | – | 54.8% | 67.1% | 27% | 47.6% | – | – | 662 nM (active)
11 | Cc1oncc1C(=O)Nc1ccc(C(F)(F)F)cc1 | – | – | inactive | inactive | inactive | 50.5% (inactive) and -6.39% (inactive) and -7.89% (inactive) | – | 61.2% | 10.6% | – | – | – | 104% and 91.9% | 94.9% and 88.9% | 95% and 87.2% | 102% | – | – | –
12 | O=C1CCc2cc(OCCCCc3nnnn3C3CCCCC3)ccc2N1 | inactive | inactive | inactive | inactive | inactive | 16.8% (inactive) and 6.18% (inactive) | 90.8% | 115% | 104% | – | – | – | – | – | – | 99.1% | – | – | –
13 | CCn1cc(C(=O)O)c(=O)c2cc(F)c(N3CCNC(C)C3)c(F)c21 (stereo not given) | inactive | inactive | inactive | inactive | inactive | 19.5% (inactive) and 11.6% (inactive) and 13.2% (inactive) | – | 83.6% | 91.5% | – | – | – | – | – | – | – | – | – | –
14 | O=c1n(CCCN2CCN(c3cccc(Cl)c3)CC2)nc2ccccn12 | inactive | inactive | inactive | inactive | inactive | 8.61% (inactive) and 11.5% (inactive) | 60.5% | 72.8% | 92.5% | – | – | – | – | – | – | 82.9% | – | – | –
15 | CCCCNc1cc(C(=O)O)cc(S(N)(=O)=O)c1Oc1ccccc1 | inactive | inactive | inactive | inactive | inactive | -3.91% (inactive) and 1.19% (inactive) | – | 102% | 84% | – | – | – | – | – | – | 99.3% | – | – | –
16 | CCN(CC)CCCC(C)Nc1ccnc2cc(Cl)ccc12 (stereo not given) | inactive | inactive | inactive | inactive | inactive | – | 19.3% | 15.1% | 41.8% | – | – | – | 0.37% | 2.54% | 0.178% | 10.1% | – | – | –
17 | CCC(C)N(C)C(=O)c1cc2ccccc2c(-c2ccccc2Cl)n1 (stereo not given) | 20.6 µM (active) | inactive | inactive | inactive | inactive | 24.9% (inactive) | 39% | 53.7% | 53.6% | – | – | – | 86.5% | 80.9% | 42% | – | – | – | –
18 | NCCc1ccc(O)c(O)c1 | inactive | inactive | inactive | inactive | inactive | – | 74.8% | 39.7% | 53.9% | – | – | – | – | – | – | 20.2% | – | – | –
19 | Cc1cn[nH]c1 | inactive | inactive | inactive | inactive | inactive | 28.3% (inactive) and 8.61% (inactive) | 5.44% | 6.63% | 8.35% | – | – | – | – | – | – | – | – | – | –
20 | CCOC(=O)C1=C[C@]2(CC)CCCN3CCc4c(n1c1ccccc41)[C@@H]32 | inactive | inactive | inactive | inactive | inactive | -1.66% (inactive) | 5.46% and 17.8% | 35.2% and 34.2% | 10% and 13.6% | – | – | – | – | – | – | 8.67% and 83.7% | – | – | –
21 | Cc1ccc(N(CC2=NCCN2)c2cccc(O)c2)cc1 | inactive | inactive | inactive | inactive | inactive | 9.03% (inactive) | 69.6% | 57% | 95.9% | – | – | – | – | – | – | 92.8% | – | – | –
22 | NC[C@H](O)c1ccc(O)c(O)c1 | – | – | inactive | inactive | inactive | 20.6% (inactive) and 26.6% (inactive) | 71.5% | 78.3% | 82.4% | inactive | -7.71% (inactive) | -4.13% (inactive) | – | – | – | 97.8% | – | inactive | –
